Compound activity (PubChem)
This is a sample that favours compounds with a hit; in the whole collection about 1.8% have one here.
MazF activator: activators of E. coli MazEF toxin-antitoxin RNase, primary screen, biochemical, fluorescence, uHTS | Endoribonuclease toxin MazF (Escherichia coli (strain K12)), P0AE70 | FAM/BHQ RNA-DNA oligo cleavage fluorescence, 5 h | activation, % at 20 µM | 350,000 tested, 0.32% active; in the data active means activation above about 50%
Vc quorum ag: inducers of Vibrio cholerae quorum light production without autoinducers, primary screen, BH1578 luxS cqsA deficient, single point. 350,000 tested, 0.16% active. AID 588436, 2011. V. cholerae BH1578 lux reporter, luminescence, 6 h. activation, % at 18.7 µM; in the data active means activation mostly above about 9.7%, no sharp cut-off
VHR inh abs: VHR1 phosphatase inhibitors, primary screen, biochemical, absorbance, uHTS. inhibition, % at 13.3 µM. recombinant VHR phosphatase, pNPP absorbance. 290,000 tested, 0.52% active. Dual specificity protein phosphatase 3 (Homo sapiens), P51452; in the data active means inhibition above about 50%
Yp Topo-I inh: Yersinia pestis topoisomerase I inhibitors, primary screen, biochemical, cleavage product accumulation, plate reader, single point; DNA topoisomerase I (Yersinia pestis CO92); Y. pestis Topo-I cleavage product accumulation; activity, % at 10 µM; 360,000 tested, 0.064% active; AID 504884, 2011; in the data active means activity above about 50%, passing the limit was not always enough
CCHFV vOTU inh: CCHFV vOTU protease inhibitors, primary screen, biochemical, Pep-AMC substrate, fluorescence; Crimean-Congo hemorrhagic fever virus L polyprotein viral ovarian tumor (vOTU) protease …; 370,000 tested, 0.55% active; AID 651958, 2012; inhibition, % at 11.5 µM; in the data active means inhibition above about 30%
PrPC TRFRET: inhibitors of human cell surface prion protein PrPC, primary screen, cell-based, TR-FRET; TR-FRET read-out; AID 720596, 2013; 370,000 tested, 0.43% active; Major prion protein (Homo sapiens), P04156; inhibition, % at 13.8 µM; in the data active means inhibition above about 24%
PrPC confirm: confirmation of inhibitors of cell surface human prion protein, confirmation, cell-based, TR-FRET. shares compounds with PrPC TRFRET. cell surface PrPC level. inhibition, % at 13.8 µM. 1,500 tested, 65% active. AID 743200, 2013; in the data active means inhibition above about 25%
LD9 cytotox: cytotoxicity in LD9 cells, cytotoxicity control for cell surface PrPc inhibitor project, cell-based, luminescence, high throughput. shares compounds with PrPC TRFRET. luminescence viability. inhibition, % at 13.8 µM. 1,500 tested, 29% active; in the data active means inhibition above about 9.5%
A number is an active result.

For O[C@@H]1[C@@H](O)C=C2CCN3Cc4cc5c(cc4[C@H]1C23)OCO5 (some centres undefined) the results were MazF activator inactive, Vc quorum ag inactive, Yp Topo-I inh inactive, CCHFV vOTU inh inactive, PrPC TRFRET 89, PrPC confirm 92 and LD9 cytotox 28.
Screening CCN(CC)C(=O)CC[C@H]1CC[C@]2(CCCN(S(C)(=O)=O)C2)O1 returned CCHFV vOTU inh inactive and PrPC TRFRET inactive.
For CCOC(=O)[C@]12CCCC3=C1N(CCC3)C(=O)[C@@H](CC(=O)NCCCCc1ccccc1)C2 the results were CCHFV vOTU inh inactive and PrPC TRFRET inactive.
Screening Cc1cc(N2C(=O)C(O)=C(C(=O)c3ccco3)C2c2cccc(O)c2)no1 (centres undefined) returned MazF activator inactive, Vc quorum ag inactive, VHR inh abs inactive, Yp Topo-I inh inactive, CCHFV vOTU inh inactive and PrPC TRFRET inactive.
For COc1ccc(OC)c(-c2csc(NC(=O)Cc3ccc(F)cc3)n2)c1 the results were MazF activator inactive, Vc quorum ag inactive, VHR inh abs inactive, Yp Topo-I inh inactive, CCHFV vOTU inh inactive and PrPC TRFRET inactive.
Cc1nc(Nc2nc(CSc3nc4ccccc4[nH]3)cc(=O)[nH]2)nc2ccccc12 was read as MazF activator inactive, Vc quorum ag inactive, VHR inh abs inactive, Yp Topo-I inh inactive, CCHFV vOTU inh inactive, PrPC TRFRET 33.8, PrPC confirm 45.6 and LD9 cytotox 20.4.
Cc1ccc(C)c(S(=O)(=O)N2CCN(C(=O)c3ccccc3Cc3ccccc3)CC2)c1 was read as MazF activator inactive, Vc quorum ag inactive, Yp Topo-I inh inactive, CCHFV vOTU inh inactive, PrPC TRFRET 55.3, PrPC confirm inactive and LD9 cytotox inactive.
CCC(=O)N1CCc2cc(Br)cc(S(=O)(=O)N(C)c3ccc(OC)cc3OC)c21 was read as MazF activator inactive, Vc quorum ag inactive, VHR inh abs inactive, Yp Topo-I inh inactive, CCHFV vOTU inh inactive, PrPC TRFRET 30, PrPC confirm inactive and LD9 cytotox inactive.
For CC(NC(=O)CSc1ccc(S(=O)(=O)N2CCOCC2)cn1)c1ccc(Cl)cc1Cl (centres undefined) the results were MazF activator inactive, Vc quorum ag inactive, Yp Topo-I inh inactive, CCHFV vOTU inh inactive, PrPC TRFRET 27, PrPC confirm inactive and LD9 cytotox inactive.
`CC(C)=CC(=O)N1CC[C@@H](N2CCN(c3ccccc3F)CC2)[C@H](O)C1` gave MazF activator inactive, Vc quorum ag inactive, VHR inh abs inactive, Yp Topo-I inh inactive, CCHFV vOTU inh inactive and PrPC TRFRET inactive.
For Cc1cc2ccccc2n1CCNC(=O)Cc1cccc2ccccc12 the results were MazF activator inactive, Vc quorum ag inactive, VHR inh abs inactive, Yp Topo-I inh inactive, CCHFV vOTU inh inactive, PrPC TRFRET 41, PrPC confirm inactive and LD9 cytotox inactive.
Screening CC[n+]1c(/C=C/C=C/c2ccc(N(C)C)cc2)sc2ccccc21 returned MazF activator inactive, Vc quorum ag inactive, VHR inh abs inactive, Yp Topo-I inh inactive, CCHFV vOTU inh inactive and PrPC TRFRET inactive.
Screening COc1ccccc1CNc1nc(Nc2cccc(-c3cnco3)c2)c2sccc2n1 returned Vc quorum ag inactive, Yp Topo-I inh inactive, CCHFV vOTU inh inactive, PrPC TRFRET 25.4, PrPC confirm 33.2 and LD9 cytotox 34.8.
Screening CCOC(=O)c1c(NC(=O)COc2ccccc2OCC)sc2c1CC(C)(C)NC2(C)C returned MazF activator inactive, Vc quorum ag inactive and Yp Topo-I inh inactive.
CCSCCOC(=O)C1=C(C)N(C)C(=O)NC1c1cc(OC)ccc1OC (centres undefined) was read as MazF activator inactive, Vc quorum ag inactive, VHR inh abs inactive, Yp Topo-I inh inactive, CCHFV vOTU inh inactive, PrPC TRFRET 43, PrPC confirm 30 and LD9 cytotox inactive.
COc1cccc2sc3cc(NCc4ccc(C)o4)ccc3c(=O)c12 was read as MazF activator inactive, Vc quorum ag inactive, Yp Topo-I inh inactive, CCHFV vOTU inh inactive, PrPC TRFRET 36.7, PrPC confirm 83.2 and LD9 cytotox inactive.
For CCOC(=O)C1=NOC(C(C)=O)(C(=O)N2CCOCC2)C1 (centres undefined) the results were CCHFV vOTU inh inactive and PrPC TRFRET inactive.
Screening CCC(=O)N1CCc2cc(S(=O)(=O)N(C)c3ccc(OC)cc3OC)ccc21 returned MazF activator inactive, Vc quorum ag inactive, Yp Topo-I inh inactive, CCHFV vOTU inh inactive and PrPC TRFRET inactive.
O=CNCC(=O)NC1CCCCCC1 was read as MazF activator inactive, Vc quorum ag inactive, VHR inh abs inactive, Yp Topo-I inh inactive, CCHFV vOTU inh inactive and PrPC TRFRET inactive.
Screening CCOc1ccc(/C(O)=C2/C(=O)C(=O)N(c3ccccn3)C2c2ccc(C)cc2)c(C)c1 (centres undefined) returned MazF activator inactive, Vc quorum ag inactive, VHR inh abs inactive, Yp Topo-I inh inactive, CCHFV vOTU inh inactive, PrPC TRFRET 40, PrPC confirm 52 and LD9 cytotox inactive.
Cc1ccc(NC(=O)c2cc(S(=O)(=O)N(C)C)ccc2N2CCCC2)cc1S(=O)(=O)N(C)C was read as MazF activator inactive, Vc quorum ag inactive, Yp Topo-I inh inactive, CCHFV vOTU inh inactive, PrPC TRFRET 44, PrPC confirm 37 and LD9 cytotox inactive.
Screening COc1ccc(S[C@]2(C(=O)N3CCN(C(C)=O)CC3)CC(=O)N(C(=O)/C=C/c3ccccc3)[C@@H]2c2ccc(OC)cc2)cc1 returned CCHFV vOTU inh inactive and PrPC TRFRET inactive.
For CC1(C)CC(=O)C=C(c2cccc(O)c2)C1=O the results were MazF activator inactive, Vc quorum ag inactive, Yp Topo-I inh inactive, CCHFV vOTU inh inactive and PrPC TRFRET inactive.
Screening CC(C)N(Cc1cn(Cc2ccccc2)nn1)S(=O)(=O)c1ccccc1Br returned CCHFV vOTU inh inactive and PrPC TRFRET inactive.
